The whole screen tested about 52,000 compounds, of which about 4,300 (8.3%) were called active. Rule as the data show it: active = survival mostly below about 52% (no sharp cut-off); inactive = mostly above about 56%. The full list was thinned out, with actives kept by preference.
These compounds were tested on DeltatarO mutant (assay: growth inhibition of S. aureus wild type versus tarO mutant, primary screen, teichoic acid synthesis inhibitors, RN4220, OD600 (AID 463173)). Settings: OD600, 18 h, stronger effect = lower value, screened at 18.75 µg/mL (by protocol).
For `COc1ccc(CNC(=O)Cn2c(=O)nc(-c3ccccc3)c3ccccc32)cc1OC`, the survival was 89% (inactive).
`Cc1cccc(C(=O)Nc2ccc(N3CCC(CCN4CCOCC4)CC3)c(C(=O)O)c2)c1` was tested, and the survival was 66% (inactive).
In the case of `CCCN(CCC)CCCNC(=O)Cn1ncc2c3ccccc3n(Cc3ccccc3F)c2c1=O`, the survival is reported as 129% (inactive).
In the case of `CCCCOc1ccc(C(=O)Nc2cccc(-c3nc4cccnc4s3)c2)cc1`, the survival is reported as 92% (inactive).
For `CCOc1ccc(-c2nonc2NC(=O)c2oc3ccc(Br)cc3c2C)cc1`, the survival was 50% (inactive).
In the case of `CCOc1ccc(OCC)c(NS(=O)(=O)c2ccc3c(c2)CCCN3C(C)=O)c1`, the survival is reported as 73% (inactive).
`CCCC(O)c1nc2ccccc2n1Cc1ccccc1OC` (centres undefined) was tested, and the survival was 105% (inactive).
In the case of `C=CCN1C(=O)C2C(C(=O)NC3CCCCC3C)C3(C)C=CC2(O3)C1C(=O)NC(C)(C)C` (centres undefined), the survival is reported as 65% (inactive).
`COC(=O)c1ccc(NCC(=O)c2ccccc2)cc1` was tested, and the survival was 64% (active).
For `C=Cc1ccc(Cn2c(C(=O)O)c(CNCc3ccc(F)cc3)c3ccc(C)cc32)cc1`, the survival was 86% (inactive).
For `CCOc1ccccc1C(=O)Nc1ccc(S(=O)(=O)Nc2onc(C)c2C)cc1`, the survival was 77% (inactive).
`CCCCN(C)C(=O)Cn1ncc2c([nH]c3ccc(C)cc32)c1=O` was tested, and the survival was 70% (inactive).
For `CC(=O)Nc1ccc2c(c1)n(C)c(=O)n2C`, the survival was 85% (inactive).
`Clc1ccccc1N1CCN(c2ncnc3c2c(-c2ccccc2)cn3-c2ccccc2)CC1` was tested, and the survival was 80% (inactive).
With `Cc1ccccc1NC(=O)CSCn1nnc2c(=O)[nH]c(Cc3ccc(F)cc3)nc21` the survival was 55% (inactive).
With `CCc1ccc(CNc2nc3nc(C)c(Cc4ccccc4)c(=O)n3[nH]2)cc1` the survival was 80% (inactive).
For `CCCCCn1c(=O)[nH]c2cc(C(=O)NCc3ccc(Cl)cc3)ccc2c1=O`, the survival was 71% (inactive).
For `Cc1ccc(C(=O)Nc2ccc(-c3nc4ccccc4s3)c(O)c2)c(C)c1`, the survival was 84% (inactive).
In the case of `CC(=O)c1cc(C(=O)Nc2cc(C)cc(C)c2)c2ccccn12`, the survival is reported as 43% (inactive).
In the case of `COc1ccc(NC(=O)c2oc3ccccc3c2NC(=O)C2CCCCC2)c(OC)c1`, the survival is reported as 74% (inactive).
For `CSc1nc(NNC(=O)c2ccco2)c2c3c(sc2n1)COC(C)(C)C3`, the survival was 81% (inactive).
In the case of `COc1cccc2sc(N(Cc3cccnc3)C(=O)C3CCCCC3)nc12`, the survival is reported as 86% (inactive).
For `COc1ccc(C)cc1NC(=O)CCNS(=O)(=O)c1cccc2nonc12`, the survival was 43% (active).
With `Cc1ncc(CO)c2c1Oc1nc(-c3ccccc3Cl)nc(SCc3ccccc3F)c1C2` the survival was 72% (inactive).
With `COc1cc(OC)c(NC(=O)c2c3c(nc4ccccc24)C(=O)N(C2CCCCC2)C3)cc1Cl` the survival was 60% (inactive).
With `O=C(C1COc2cc(S(=O)(=O)Nc3ccc(Cl)cc3)ccc2O1)N1CCCC1` (centres undefined) the survival was 71% (inactive).
With `CSc1nc2c(c(=O)[nH]1)C(c1cccc(F)c1F)CC(=O)N2` (centres undefined) the survival was 111% (inactive).
In the case of `CCCCNC(=O)CN1C(=O)COc2ccc(S(=O)(=O)N3CCCCCC3)cc21`, the survival is reported as 80% (inactive).
`Cc1ccc2c(c1)cc(C(=O)Nc1ccc(F)cc1F)n2C` was tested, and the survival was 106% (inactive).
With `O=C(CCCc1nc(-c2ccccc2)no1)Nc1cc(C(F)(F)F)cc(C(F)(F)F)c1` the survival was 19% (active).
`COCCCNC(=O)c1sc2ncccc2c1-n1cccc1` was tested, and the survival was 75% (inactive).
`COc1ccc(/C=C(\NC(=O)c2ccccc2)C(N)=O)cc1` was tested, and the survival was 79% (inactive).
With `Cc1ccc(OC(=O)c2cc(-c3ccccc3)nc3ccc(C)cc23)cc1` the survival was 49% (active).
In the case of `CCc1ccc(NC(=O)Cn2c(=O)n(Cc3ccco3)c(=O)c3cccnc32)cc1`, the survival is reported as 82% (inactive).
`CC(=O)c1cccc(NC(=O)Cn2c(-c3cncs3)nc3ccccc32)c1` was tested, and the survival was 67% (inactive).
For `CCc1nc2ccc(C(=O)N3CCN(c4cccc(OC)c4)CC3)cc2nc1CC`, the survival was 83% (inactive).
In the case of `COc1cccc(CNC(=O)CCc2c(C)c3cc4c(C)coc4c(C)c3oc2=O)c1`, the survival is reported as 55% (inactive).
In the case of `CCOC(=O)c1c(Nc2ccc(C)cc2)nnc(-c2ccccc2)c1-c1ccccc1`, the survival is reported as 1% (active).
With `O=C(CCn1nnc2ccccc21)N1CCC(O)(c2cccc(F)c2)CC1` the survival was 81% (inactive).
`COc1ccc2nc(NC(=O)c3cc(=O)c4cc(C)cc(C)c4o3)sc2c1` was tested, and the survival was 69% (inactive).
`O=C(Nc1ccccc1Cl)[C@H](CSCc1ccccc1)N1Cc2ccccc2C1=O` was tested, and the survival was 58% (inactive).
In the case of `Cc1cccc(NC(=O)C2CCCN(S(=O)(=O)c3cccc4nonc34)C2)c1` (centres undefined), the survival is reported as 92% (inactive).
For `CCOC(=O)c1c(C)sc(-c2c(-c3cc(C)ccc3C)[nH]c3c2c(=O)[nH]c(=O)n3C)c1O`, the survival was 40% (active).
`COC(=O)c1cc(NC(=O)Cn2ncc3c([nH]c4ccccc43)c2=O)cc(C(=O)OC)c1` was tested, and the survival was 66% (inactive).

Reference: PubChem BioAssay AID463173 (ICCB-Longwood Screening Facility, Harvard Medical School, 2010)
